Source: PubChem BioAssay AID1159580 (chemical genetic matrix, 2015)
“And” between values parts separate entries of the source, which are not always exact repeats. Identical values can stand only once. Out of some 5,500 compounds screened, about 2,000 (36%) were called active. Another 18% or so got no clear call; they are omitted. Cut-off read from the data, not from the text of the source: active = normalized growth mostly below about 0.91 (no sharp cut-off); inconclusive = no clear call, values can overlap the other calls; inactive = mostly above about 0.92. Some of the results follow.

Experiment: chemical genetic growth profiling, strain panel (AID 1159580);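 note: tested at 20 µM; growth read once vehicle control cultures reached saturation at 30 °C; 1 = growth at the plate median or of vehicle wells; lower values mean less growth of the strain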
Conditions: S. cerevisiae deletion strains, growth OD

Measured: normalized growth

Cn1c(=O)[nH]c(=O)c2[nH]cnc21
inactive: locus YAL013W, strain DEP1, stronger effect = lower value 0.993 | locus YAL021C, strain ccr4, stronger effect = lower value 0.997 | locus YAL026C, strain drs2, stronger effect = lower value 0.989 | locus YAL030W, strain snc1, stronger effect = lower value 0.995 | locus YBL061C, strain skt5, stronger effect = lower value 1.01 | locus YBR009C, strain hhf1, stronger effect = lower value 0.999 | locus YBR021W, strain FUR4, stronger effect = lower value 0.991 | locus YBR023C, strain chs3, stronger effect = lower value 0.985 | locus YBR171W, strain sec66, stronger effect = lower value 0.982 | locus YBR229C, strain ROT2, stronger effect = lower value 0.987 | locus YBR231C, strain swc5, stronger effect = lower value 0.993 | locus YBR279W, strain paf1, stronger effect = lower value 0.988 | locus YCL011C, strain gbp2, stronger effect = lower value 1 | locus YCL016C, strain dcc1, stronger effect = lower value 0.987 | locus YCL029C, strain bik1, stronger effect = lower value 0.971 | locus YCL061C, strain MRC1, stronger effect = lower value 0.981 | locus YCL069W, strain vba3, stronger effect = lower value 0.999 | locus YCR088W, strain abp1, stronger effect = lower value 0.988 | locus YDL005C, strain med2, stronger effect = lower value 0.966 | locus YDL035C, strain GPR1, stronger effect = lower value 1 | locus YDL040C, strain nat1, stronger effect = lower value 0.99 | locus YDL074C, strain BRE1, stronger effect = lower value 1.01 | locus YDL101C, strain DUN1, stronger effect = lower value 0.984 | locus YDL134C, strain PPH21, stronger effect = lower value 0.999 | locus YDL185W, strain tfp1, stronger effect = lower value 0.955 | locus YDL192W, strain arf1, stronger effect = lower value 0.981 | locus YDR001C, strain nth1, stronger effect = lower value 0.996 | locus YDR069C, strain doa4, stronger effect = lower value 0.971 | locus YDR101C, strain arx1, stronger effect = lower value 0.981 | locus YDR137W, strain rgp1, stronger effect = lower value 0.979 | locus YDR150W, strain NUM1, stronger effect = lower value 0.994 | locus YDR159W, strain sac3, stronger effect = lower value 0.956 | locus YDR162C, strain NBP2, stronger effect = lower value 0.988 | locus YDR195W, strain ref2 1 | locus YDR297W, strain sur2, stronger effect = lower value 1 | locus YDR318W, strain mcm21, stronger effect = lower value 0.98 | locus YDR334W, strain swr1, stronger effect = lower value 1.01 | locus YDR335W, strain msn5, stronger effect = lower value 0.997 | locus YDR388W, stronger effect = lower value 0.966 | locus YDR392W, strain spt3, stronger effect = lower value 0.941 | locus YDR502C, strain sam2, stronger effect = lower value 0.982 | locus YEL003W, strain gim4, stronger effect = lower value 1 | locus YEL037C, strain rad23, stronger effect = lower value 1 | locus YEL061C, strain CIN8 (second series), stronger effect = lower value 0.999 | locus YEL061C, strain CIN8, stronger effect = lower value 0.994 | locus YER015W, strain faa2, stronger effect = lower value 0.996 | locus YER016W, strain bim1, stronger effect = lower value 1.01 | locus YER110C, stronger effect = lower value 0.969 | locus YER111C, strain swi4, stronger effect = lower value 1 | locus YER155C, strain BEM2 (second series), stronger effect = lower value 0.981 | locus YER155C, strain BEM2, stronger effect = lower value 0.989 | locus YER167W, strain BCK2, stronger effect = lower value 0.975 | locus YFR010W, strain ubp6, stronger effect = lower value 1 | locus YGL078C, strain dbp3, stronger effect = lower value 0.969 | locus YGL086W, strain mad1, stronger effect = lower value 0.977 | locus YGL167C, strain pmr1, stronger effect = lower value 1 | locus YGL173C, strain kem1, stronger effect = lower value 0.991 | locus YGL227W, strain vid30, stronger effect = lower value 0.999 | locus YGL240W, strain doc1, stronger effect = lower value 0.969 | locus YGL248W, strain PDE1, stronger effect = lower value 0.983 | locus YGL253W, strain hxk2, stronger effect = lower value 0.975 | locus YGR078C, strain PAC10, stronger effect = lower value 0.996 | locus YGR135W, strain pre9, stronger effect = lower value 0.977 | locus YGR229C, strain SMI1, stronger effect = lower value 0.993 | locus YGR252W, strain gcn5, stronger effect = lower value 1.06 | locus YHR013C, strain ard1, stronger effect = lower value 0.975 | locus YHR027C, strain rpn1, stronger effect = lower value 0.983 | locus YHR030C, strain SLT2, stronger effect = lower value 0.981 and 0.987 | locus YHR079C, strain IRE1 (second series), stronger effect = lower value 0.97 | locus YHR079C, strain IRE1, stronger effect = lower value 0.984 | locus YHR094C, strain hxt1, stronger effect = lower value 0.977 | locus YHR129C, strain ARP1, stronger effect = lower value 0.994 | locus YHR142W, strain chs7, stronger effect = lower value 1 | locus YHR200W, strain rpn10, stronger effect = lower value 0.968 | locus YIL066C, strain RNR3, stronger effect = lower value 0.988 | locus YIL073C, strain SPO22, stronger effect = lower value 0.935 | locus YIL125W, strain kgd1, stronger effect = lower value 0.971 | locus YIR030C, strain dcg1, stronger effect = lower value 0.967 | locus YJL092W, strain hpr5, stronger effect = lower value 0.996 | locus YJL095W, strain BCK1 (second series), stronger effect = lower value 0.999 | locus YJL095W, strain BCK1, stronger effect = lower value 0.977 and 0.976 | locus YJL115W, strain asf1, stronger effect = lower value 0.973 | locus YJL129C, strain trk1, stronger effect = lower value 0.968 | locus YJL134W, strain LCB3, stronger effect = lower value 0.987 | locus YJL154C, strain vps35, stronger effect = lower value 0.998 | locus YJL164C, strain tpk1, stronger effect = lower value 1.01 | locus YJL166W, strain qcr8, stronger effect = lower value 1 | locus YJL168C, strain set2, stronger effect = lower value 0.973 | locus YJL187C, strain SWE1 (second series), stronger effect = lower value 0.987 | locus YJR043C, strain POL32, stronger effect = lower value 1 | locus YJR066W, strain TOR1, stronger effect = lower value 0.911
